Where “and” joins values, the source holds several entries; their conditions need not be identical. Identical values can stand only once. Inconclusive results are not listed. Calls of active or inactive are those of the source. The call rests on the fitted dose curve; in most records, active means well fitted activation curve with a large enough effect; inconclusive means small, poorly fitted or top-dose-only effect; inactive means flat fitted curve, though single readings scatter.

The nature of this assay: Extended Characterization of HPGD Inhibitors: PGE2 Assay in A549 Cells. The note with it: PGE2 HTRF level, 16 h. The source says: The central role of HPGD is to inactivate prostaglandins such as prostaglandin E2 (PGE2) or prostaglandin D2 (PGD2). These prostaglandins are involved in a number of processes, including inflammation, differentiation, and cellular signaling, which makes HPGD an important target for pharmacological intervention. A number of prostaglandins of particular biological interest have been identified as substrates of HPGD. […] Over-production of PGE2 has been reported to promote tumor-associated neovascularization, cell proliferation, and tumor growth. […] In this orthogonal assay, we set out to measure if compounds were able to increase PGE2 production NIH Chemical Genomics Center [NCGC] NIH Molecular Libraries Probe Centers Network [MLPCN] MLPCN Grant: MH084681 Assay Submitter (PI): Structural Genomics Consortium
A549 cells, LNCaP cells or media were dispensed in 384-well plates (ProxiPlate-384 Plus, PerkinElmer, Shelton, CT) at 5,000 cells/9.9 uL/well using a CappAero384 multichannel pipette (Odense, Denmark). Separately on the plate, 10 uL of PGE2 calibration standards at a starting assay concentration of 5,000 pg/mL (1:2 dilution, 12-points, n = 1, prepared in media, Cisbio, Bedford, MA) were dispensed. Compounds (100 nL, final concentration range from 41.9 nM to 100 uM) were transferred using an ATS Acoustic Liquid Dispenser (EDC Biosystems, Fremont, CA). After being mixed using an automated liquid handler (CyBio, Jena, Germany), samples were incubated (37 deg C, 5% CO2, under a humidified atmosphere) for 16 hours. PGE2 labeled conjugates were added to each well, first 5 uL of PGE2-d2, followed by 5 uL of anti-PGE2-cryptate, centrifuged (1,500 rpm, 15 sec) and incubated (RT, protected from light) for 5 hours. Time-resolved fluorescence intensity (320 nm excitation, 615 and 665 nm emission) was measured using an Envision plate reader (PerkinElmer). Data was expressed as the ratio of 665 nm/615 nm emissions. Concentration (pg/mL) of samples were calculated from a 4-parameter logistic calibration curves of the PGE2 standards.
On the technique in general: Time-resolved FRET reads energy transfer from a long-lived donor to a nearby acceptor.
With `Cc1cc(-c2nnc3n2CCCCC3)c(C)n1-c1ccc(C(C)(C)C)cc1`, the Potency was 8.33 µM (active) and 13.2 µM (active).

Take `Cc1cc(-c2nnc3n2CCCCC3)c(C)n1-c1cccnc1`: the Potency is 1.87 µM (active).

As to `COC(=O)[C@]12CCC(C)(C)C[C@H]1[C@H]1C(=O)C=C3[C@@]4(C)C=C(C#N)C(=O)C(C)(C)[C@@H]4CC[C@@]3(C)[C@]1(C)CC2`, the Potency was 16.6 µM (active).

With `Cc1cccc(-n2cnc3cc(C(=O)N4CCCC(C)C4)ccc32)c1` (centres undefined), the Potency is 9.35 µM (active).
